Measurements from PubChem BioAssay.

Molecular target: Dickkopf-related protein 1 (Homo sapiens) (UniProt O94907)
Assay: small molecules binding DKK1 protein – biochemical, small-molecule microarray, 635 nm fluorescence scan, primary screen (AID 1106);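 also: score merges emission near 667 nm with signal to noise over three replicate slides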
Details: higher = more signal

Chain of Dickkopf-related protein 1 (Homo sapiens) (O94907 whole entry, looked up): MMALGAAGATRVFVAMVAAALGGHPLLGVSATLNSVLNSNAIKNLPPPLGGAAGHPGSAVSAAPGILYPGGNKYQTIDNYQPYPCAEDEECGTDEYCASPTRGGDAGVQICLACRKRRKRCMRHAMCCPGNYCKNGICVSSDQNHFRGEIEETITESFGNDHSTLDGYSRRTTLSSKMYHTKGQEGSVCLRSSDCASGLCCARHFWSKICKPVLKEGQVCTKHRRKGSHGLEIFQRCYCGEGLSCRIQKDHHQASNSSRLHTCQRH

Structure (SMILES)	composite z-score
CCCCOC(OCCCC)C(O)CSc1ccc2ccccc2c1 (stereo not drawn)	0.486
CCOC(=O)CCN1C(=O)[C@H]2[C@H]3[C@H](O)[C@H](O)CC(=O)[C@@H]3CC[C@H]2C1=O	0.935
CON=C(C)CCN1CCCc2nc(C)c(C)cc21	0.847
COC(=O)CC=C1c2ccccc2[C@H](OC)[C@H]1C	0.485
C=CC[C@@H]1C=C[C@H](ON=C[C@@H](NS(=O)(=O)c2ccc(C)cc2)[C@H](C)C=CCC(=O)OC)[C@@H](CO)O1	0.619
O=C1C=C[C@@H](O)[C@@H]2[C@@H]3C(=O)N(c4cccc(Oc5ccccc5)c4)C(=O)[C@@H]3CC[C@@H]12	0.503
C=CC[C@@H]1C=C[C@H](Oc2ccc(C)cc2)[C@@H](COC(=O)NCc2cccc3ccccc23)O1	0.142
O=C1[C@H]2[C@H]3[C@H](O)[C@H](O)CC(=NOCc4ccccc4)[C@@H]3CC[C@H]2C(=O)N1c1cccc(Oc2ccccc2)c1	0.0072
CCCC[C@H]1CN2[C@@H](CC[C@@H](C)[C@@H]2c2ccc(Br)cc2)C(=O)O1	0.296
CCOC(=O)[C@H](Cc1ccccc1)NC(=O)CCC1CC(OC(=O)NCc2cccc3ccccc23)CC2(CCCC(COC(=O)NCc3ccc4c(c3)OCO4)O2)O1 (stereo partly drawn)	0.141
CC(C)(C)N1C(=O)[C@H]2[C@H]3[C@H](O)[C@H](O)CC(=NNC(=O)OCc4ccccc4)[C@@H]3CC[C@H]2C1=O	0.455
COc1ccc(OC[C@@H]2CC3[C@@H](c4ccc(Br)cc4)[C@H](C)CC[C@H]3C(=O)O2)cc1 (stereo partly drawn)	0.827
CC(C)=CCCC(C)=CCON=C1C[C@@H](O)[C@@H](O)[C@@H]2[C@@H]3C(=O)N(c4cccc(Oc5ccccc5)c4)C(=O)[C@@H]3CC[C@H]12	0.419
